Test results reported in PubChem BioAssay AID1159580 (chemical genetic matrix, 2015).
“And” between values parts separate entries of the source, which are not always exact repeats. Identical values can stand only once. Hit rate of the full screen: of about 5,500 compounds, about 2,000 (36%) were called active. Inconclusive results (about 18%) are left out. Cut-off read from the data, not from the text of the source: active = normalized growth mostly below about 0.91 (no sharp cut-off); inconclusive = no clear call, values can overlap the other calls; inactive = mostly above about 0.92. The list shows a part of the results.

Test: chemical genetic growth profiling, strain panel (AID 1159580);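 note: tested at 20 µM; growth read once vehicle control cultures reached saturation at 30 °C; 1 = growth at the plate median or of vehicle wells; lower values mean less growth of the strain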
Details: S. cerevisiae deletion strains, growth OD

Measured: normalized growth

O=C(O)[C@H](O)[C@@](O)(Cc1ccc(O)cc1)C(=O)O
inactive: locus YAL013W, strain DEP1, active compounds read low 1.04 | locus YAL021C, strain ccr4, active compounds read low 1 | locus YAL026C, strain drs2, active compounds read low 1 | locus YAL030W, strain snc1, active compounds read low 1.01 | locus YBL061C, strain skt5, active compounds read low 1.01 | locus YBR009C, strain hhf1, active compounds read low 1.01 | locus YBR021W, strain FUR4, active compounds read low 1.02 | locus YBR023C, strain chs3, active compounds read low 1.02 | locus YBR171W, strain sec66, active compounds read low 1.02 | locus YBR229C, strain ROT2, active compounds read low 1.02 | locus YBR231C, strain swc5, active compounds read low 1.01 | locus YBR279W, strain paf1, active compounds read low 1.01 | locus YCL011C, strain gbp2, active compounds read low 1.01 | locus YCL016C, strain dcc1, active compounds read low 1.02 | locus YCL029C, strain bik1, active compounds read low 1.02 | locus YCL061C, strain MRC1, active compounds read low 1.02 | locus YCL069W, strain vba3, active compounds read low 1 | locus YCR088W, strain abp1, active compounds read low 1.01 | locus YDL005C, strain med2, active compounds read low 0.996 | locus YDL035C, strain GPR1, active compounds read low 1.06 | locus YDL040C, strain nat1, active compounds read low 1 | locus YDL074C, strain BRE1, active compounds read low 1.06 | locus YDL101C, strain DUN1, active compounds read low 1.03 | locus YDL134C, strain PPH21, active compounds read low 1.02 | locus YDL185W, strain tfp1, active compounds read low 0.992 | locus YDL192W, strain arf1, active compounds read low 1.03 | locus YDR001C, strain nth1, active compounds read low 1.02 | locus YDR069C, strain doa4, active compounds read low 1.01 | locus YDR101C, strain arx1, active compounds read low 1.02 | locus YDR137W, strain rgp1, active compounds read low 1.03 | locus YDR159W, strain sac3, active compounds read low 1 | locus YDR162C, strain NBP2, active compounds read low 1.06 | locus YDR195W, strain ref2 0.989 | locus YDR297W, strain sur2, active compounds read low 1.01 | locus YDR318W, strain mcm21, active compounds read low 1.01 | locus YDR334W, strain swr1, active compounds read low 1.01 | locus YDR335W, strain msn5, active compounds read low 1 | locus YDR388W, active compounds read low 1 | locus YDR392W, strain spt3, active compounds read low 0.976 | locus YDR502C, strain sam2, active compounds read low 0.995 | locus YEL003W, strain gim4, active compounds read low 0.999 | locus YEL037C, strain rad23, active compounds read low 1 | locus YEL061C, strain CIN8 (second series), active compounds read low 0.999 | locus YER015W, strain faa2, active compounds read low 1 | locus YER016W, strain bim1, active compounds read low 1 | locus YER110C, active compounds read low 0.992 | locus YER111C, strain swi4, active compounds read low 1 | locus YER155C, strain BEM2 (second series), active compounds read low 1.01 | locus YER155C, strain BEM2, active compounds read low 1.01 | locus YER167W, strain BCK2, active compounds read low 1.02 | locus YFR010W, strain ubp6, active compounds read low 1.01 | locus YGL078C, strain dbp3, active compounds read low 1.01 | locus YGL086W, strain mad1, active compounds read low 1.01 | locus YGL167C, strain pmr1, active compounds read low 1.01 | locus YGL173C, strain kem1, active compounds read low 1.02 | locus YGL227W, strain vid30, active compounds read low 1.01 | locus YGL240W, strain doc1, active compounds read low 1.01 | locus YGL248W, strain PDE1, active compounds read low 1.03 | locus YGL253W, strain hxk2, active compounds read low 1.01 | locus YGR078C, strain PAC10, active compounds read low 1.03 | locus YGR135W, strain pre9, active compounds read low 0.987 | locus YGR252W, strain gcn5, active compounds read low 0.966 | locus YHR013C, strain ard1, active compounds read low 1.02 | locus YHR027C, strain rpn1, active compounds read low 1.02 | locus YHR030C, strain SLT2, active compounds read low 1.02 and 1.01 | locus YHR079C, strain IRE1 (second series), active compounds read low 1 | locus YHR079C, strain IRE1, active compounds read low 1 | locus YHR094C, strain hxt1, active compounds read low 0.999 | locus YHR129C, strain ARP1, active compounds read low 1.02 | locus YHR142W, strain chs7, active compounds read low 1.02 | locus YHR200W, strain rpn10, active compounds read low 0.996 | locus YIL066C, strain RNR3, active compounds read low 1.04 | locus YIL073C, strain SPO22, active compounds read low 1.05 | locus YIL125W, strain kgd1, active compounds read low 1.02 | locus YIR030C, strain dcg1, active compounds read low 1 | locus YJL092W, strain hpr5, active compounds read low 1.02 | locus YJL095W, strain BCK1 (second series), active compounds read low 1.01 | locus YJL095W, strain BCK1, active compounds read low 1.05 and 1.01 | locus YJL115W, strain asf1, active compounds read low 0.997 | locus YJL129C, strain trk1, active compounds read low 1.03 | locus YJL134W, strain LCB3, active compounds read low 1.02 | locus YJL154C, strain vps35, active compounds read low 1 | locus YJL164C, strain tpk1, active compounds read low 1.01 | locus YJL166W, strain qcr8, active compounds read low 1.01 | locus YJL168C, strain set2, active compounds read low 1 | locus YJL187C, strain SWE1 (second series), active compounds read low 1.04 | locus YJL187C, strain SWE1, active compounds read low 1.01 | locus YJR043C, strain POL32, active compounds read low 1.06
